These results are taken from PubChem BioAssay (EPA / NIEHS).

The nature of experiment [1]: ATG_NFI_CIS: Attagene CIS-FACTORIAL HepG2 Assay for human Nuclear Factor I (NFI) (AID 2282989). The note with it: HepG2 cis-regulatory reporter, NFI response element transcription; actives raise or lower the signal. Summed up: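 Reporter transcripts were measured by RT-PCR with fluorescent primer extension and capillary electrophoresis 24 h post-treatment. HepG2 cells carried transiently transfected cis-regulated reporter constructs reporting endogenous factor activity; gain or loss fitted against DMSO baseline.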

Experiment [2] addresses Myc proto-oncogene protein (Homo sapiens) (UniProt P01106). The experiment is described as follows: ATG_Myc_CIS: Attagene CIS-FACTORIAL HepG2 Assay for human Myelocytomatosis (Myc) Proto-Oncogene Transcription Factor (AID 2282990). The note with it: HepG2, Attagene cis-reporter transcription factor activity; actives raise or lower the signal. Summed up: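 DMSO-normalised, bidirectionally fitted reporter mRNA signal. HepG2 cells transfected with cis reporter constructs, treated 24 h; transcripts detected by RT-PCR, 6-FAM primer extension and CE.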

Experiment [3] in a line: ATG_NF_kB_CIS: Attagene CIS-FACTORIAL HepG2 Assay for human Nuclear Factor Kappa B (NF-kB) (AID 2282991). The following applies: HepG2 Attagene cis-factorial NF-kB reporter mRNA; actives raise or lower the signal. In short, it runs like this: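 Transient MRTU transfection of human HepG2 liver cells → 24 h chemical exposure → total RNA, oligo(dT) RT → PCR, 6-FAM primer extension, HpaI digest 2 h 37 C → CE fragment analysis. Bidirectional fitting, DMSO negative control.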

The nature of experiment [4]: ATG_NRF2_ARE_CIS: Attagene CIS-FACTORIAL HepG2 Assay for human Nuclear Factor Erythroid 2 Related Factor 2 (NFR2) response to Antioxidant Response Elements (ARE) (AID 2282992).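 As to AC50: reporter mRNA level measured by RT-PCR and capillary electrophoresis fluorescence.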 The following applies: HepG2 Attagene ARE/NRF2 reporter, transcription factor activity; actives raise or lower the signal. Summed up: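 Fluorescence intensity of reporter-specific cDNA fragments, separated by capillary electrophoresis, reflects mRNA induction in transfected HepG2 cells at 24 h. Activity is fitted bidirectionally, DMSO serving as baseline.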

Experiment [5] is described as follows: ATG_Oct_MLP_CIS: Attagene CIS-FACTORIAL HepG2 Assay for human Octamer-Binding Transcription Factor (Oct) (AID 2282993). The following applies: HepG2 Attagene cis-factorial Oct reporter, mRNA; actives raise or lower the signal. In short, it runs like this:
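Readout is reporter transcript level from RT-PCR with fluorescent primer extension and capillary electrophoresis, fitted in both directions against DMSO. Transfected HepG2 reporter units report endogenous factor activity after 24 h dosing.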

In experiment [6] the target is Cellular tumor antigen p53 (Homo sapiens) (UniProt P04637). The experiment is described as follows: ATG_p53_CIS: Attagene CIS-FACTORIAL HepG2 Assay for human p53 Transcription Factor (AID 2282994). The following applies: HepG2 p53 cis-element reporter, Attagene mRNA; actives raise or lower the signal. Summed up:
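Transiently transfected HepG2 (multiple cis reporter transcription units); exposure 24 h; reporter RNA via RT-PCR, 6-FAM extension, 2 h HpaI digest at 37 C, CE detection; DMSO baseline.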

Experiment [7] is described as follows: BSK_3C_TissueFactor: BioMAP Diversity Plus: 3C Assay for Tissue Factor Biomarker Activity (AID 2282997). The note with it: BioMAP 3C HUVEC, tissue factor biomarker readout; actives raise or lower the signal. In short, it runs like this:
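Readout: Tissue Factor ELISA. Cells: human primary umbilical vein endothelium. Time: 24 h after dosing. Analysis: bidirectional fit, DMSO baseline.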

Experiment [8] is described as follows: BSK_3C_uPAR: BioMAP Diversity Plus: 3C Assay for Urokinase-type plasminogen activator receptor (uPAR) Biomarker Activity (AID 2282998). The following applies: BioMAP 3C HUVEC, uPAR biomarker ELISA; actives raise or lower the signal. In short, it runs like this: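 Cell-surface uPAR on HUVEC (3C system) read by ELISA at 24 h post-treatment, with DMSO as baseline and fitting in both directions. Parallel cultures stained with SRB to flag overt cytotoxicity.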
(In general: In an ELISA, binding on a coated surface is turned into a signal by an enzyme label.)

Experiment [9] can be described thus: BSK_3C_VCAM1: BioMAP Diversity Plus: 3C Assay for Vascular cell adhesion molecule 1 (VCAM1) Biomarker Activity (AID 2282999). The following applies: BioMAP 3C HUVEC, VCAM1 ELISA, cytokine-stimulated; actives raise or lower the signal. In short, it runs like this: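 Vascular primary endothelium (human umbilical vein) was exposed to chemicals and assayed 24 h later. VCAM-1 levels came from ELISA, with DMSO serving as baseline for bidirectional fitting.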

Experiment [10] in a line: BSK_4H_Eotaxin3: BioMAP Diversity Plus: 4H Assay for Eotaxin 3 Biomarker Activity (AID 2283000).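 As to outcome: CCL26 protein level quantified by ELISA in parallel with SRB cytotoxicity check.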 The following applies: primary human endothelial cells (HUVEC); actives raise or lower the signal. Summed up:
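HUVEC, 24 h post-dose, ELISA for Eotaxin-3/CCL26. Gain or loss of signal fitted bidirectionally vs DMSO baseline.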

Usually AC50 stands for the concentration at which the activity in the assay is half-maximal.

The structures appear in SMILES notation. Several values for one entry are separate records, joined by “and”; a condition that tells them apart may be missing. Equal values may be shown once. The source holds several records for some structures; these can differ, active in one and inactive in another. Activity calls are given as the source filed them. The calls were made as follows: active = hit-call score of the fitted dose curve at least 0.9, where 1 is the maximum; inactive = score below 0.9.

Chain of Myc proto-oncogene protein (Homo sapiens) (P01106 whole entry, looked up): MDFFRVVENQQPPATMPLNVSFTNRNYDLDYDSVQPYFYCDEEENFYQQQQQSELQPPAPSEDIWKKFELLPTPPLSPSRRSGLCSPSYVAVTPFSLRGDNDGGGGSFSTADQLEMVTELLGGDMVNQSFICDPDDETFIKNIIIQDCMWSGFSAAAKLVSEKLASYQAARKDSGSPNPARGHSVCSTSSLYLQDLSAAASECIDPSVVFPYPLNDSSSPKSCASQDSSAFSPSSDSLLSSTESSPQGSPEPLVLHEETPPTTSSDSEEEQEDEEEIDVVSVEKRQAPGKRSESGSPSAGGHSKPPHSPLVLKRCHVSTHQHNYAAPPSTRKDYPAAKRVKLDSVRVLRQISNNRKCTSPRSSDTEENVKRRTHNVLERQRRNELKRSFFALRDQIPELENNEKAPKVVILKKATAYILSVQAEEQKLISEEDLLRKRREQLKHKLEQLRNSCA
Chain of Cellular tumor antigen p53 (Homo sapiens) (P04637 whole entry, looked up): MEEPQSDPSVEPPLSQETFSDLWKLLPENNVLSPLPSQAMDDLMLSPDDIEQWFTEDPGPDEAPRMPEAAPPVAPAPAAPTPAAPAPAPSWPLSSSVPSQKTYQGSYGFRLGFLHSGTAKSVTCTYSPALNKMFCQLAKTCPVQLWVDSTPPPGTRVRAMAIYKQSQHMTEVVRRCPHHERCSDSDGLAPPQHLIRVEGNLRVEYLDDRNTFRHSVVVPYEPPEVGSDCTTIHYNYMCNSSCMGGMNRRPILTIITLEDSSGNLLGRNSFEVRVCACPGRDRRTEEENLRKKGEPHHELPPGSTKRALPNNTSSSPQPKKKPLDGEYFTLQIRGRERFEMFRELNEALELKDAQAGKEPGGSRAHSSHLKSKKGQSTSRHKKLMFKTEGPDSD

Take `CCN(CC)C(=O)c1cc(S(=O)(=O)Cc2ccccc2)c(N2CCC(c3ccccc3)CC2)cc1N(CC)CCN(C)C`: the result in experiment [1], in [2], in [3], in experiment [5] and in experiment [6] was inactive. The AC50 in [4] is 3.7 µM (active); in experiment [7] it was 32.2 µM (active); in experiment [8], 5.11 µM (active); in [9] it was 12.9 µM (active); in experiment [10], 18.7 µM (active).
For `O=C1CCC(C2CCCCC2)CC1`, the compound was called inactive in [1], in experiment [2], in experiment [3], in [5], in experiment [6] and in [7]. Further, the outcome in [9] and in experiment [10] was inactive. The AC50 in experiment [2] was 187 µM (active); in [4], 100 µM (active) [middle of 4 runs]; in experiment [6], 166 µM (active).
In the case of `CCCCCCCCCCCC[N+](C)(C)C`, the outcome in [1], in [2], in experiment [3], in experiment [5], in experiment [6] and in [7] was inactive. In addition, the AC50 in [4] is 25.3 µM (active) and 18.9 µM (active); in [5], 20 µM (active); in experiment [8] it was 20 µM (active); in experiment [9], 25.8 µM (active); in [10], 29.9 µM (active).
Take `CCCCCCCCCC(=O)O`: the outcome in experiment [1], in experiment [2], in experiment [3], in experiment [4], in experiment [5] and in experiment [6] was inactive. The result in [7], in [9] and in experiment [10] was inactive. The AC50 in [3] was 104 µM (active).
Take `CN(C)C(=O)C1(N2CCCCC2)CCN(CC[C@@]2(c3ccc(Cl)c(Cl)c3)CN(C(=O)c3ccccc3)CCO2)CC1`: the result in [1], in experiment [2], in [5] and in experiment [6] was inactive. Also, the AC50 in experiment [3] is 0.62 µM (active); in experiment [4], 0.458 µM (active); in experiment [7] it was 33.1 µM (active); in experiment [9], 29.5 µM (active); in experiment [10], 27.9 µM (active).
For `Cc1oc2c(NC(=O)c3c(Cl)cccc3Cl)cccc2c1C(C)(C)O`, the outcome in experiment [1], in experiment [2], in experiment [4], in [5] and in [9] was inactive. In addition, the AC50 in experiment [6] was 25.6 µM (active); in experiment [7] it was 4.29 µM (active).
Regarding `COc1cccc([C@H](O)C2CCN(CCc3ccc(F)cc3)CC2)c1OC`, the result in [1], in experiment [2], in experiment [3], in experiment [7], in experiment [9] and in [10] was inactive. For the same compound, the AC50 is 140 µM (active) in experiment [4], 157 µM (active) in experiment [5] and 100 µM (active) in [6].
With `CCCC(=O)OCCC(C)C`, the compound was classed as inactive in [1], in experiment [2], in [3], in experiment [4], in [5] and in [6]. Besides, the outcome in [7] and in experiment [9] was inactive.
`Cc1ncc(CO)c(CO)c1O`: the result in [1], in [2], in [4], in experiment [5], in experiment [6] and in experiment [7] was inactive. For the same compound, the result in experiment [8] and in [9] was inactive.
As to `CCN(Cc1cccc(S(=O)(=O)O)c1)c1ccc(C(=C2C=CC(=[N+](CC)Cc3cccc(S(=O)(=O)O)c3)C=C2)c2ccccc2S(=O)(=O)[O-])cc1`, the call in experiment [1], in experiment [2], in experiment [3], in [4], in [5] and in [6] was inactive. Also, the result in experiment [7] and in experiment [9] was inactive.
In the case of `NC(=O)c1nc(-c2cccc(-c3cc(F)ccc3OCC(F)(F)C(F)(F)F)c2)n[nH]1`, the call in experiment [1], in [2], in experiment [3] and in experiment [6] was inactive. For the same compound, the AC50 in experiment [4] is 8.83 µM (active); in [5], 27.4 µM (active); in experiment [7], 29.7 µM (active); in experiment [9] it was 35.7 µM (active); in [10], 37 µM (active).
For `Cc1ccc(C(C)C)cc1`, the outcome in experiment [1], in experiment [2], in experiment [4], in experiment [5], in [6] and in experiment [7] was inactive. Besides, the result in experiment [9] was inactive.
Consider `c1ccc2ccccc2c1`, for which the result in experiment [1], in experiment [2], in [3], in experiment [4], in experiment [5] and in [6] was inactive. For the same compound, the outcome in experiment [7], in [9] and in experiment [10] was inactive.
On to `CC[C@H](NC(=O)c1cc(F)ccc1NS(=O)(=O)c1cccc2cccnc12)c1ccccc1`, for which the call in [1], in [2], in [3], in experiment [5], in [6] and in [7] was inactive. The outcome in experiment [9] and in experiment [10] was inactive. Also, the half-maximal activity concentration (AC50) in experiment [4] was 0.13 µM (active).
`CC1(C)NC(=O)N(c2ccc([N+](=O)[O-])c(C(F)(F)F)c2)C1=O`: the outcome in experiment [1], in experiment [2], in experiment [4], in experiment [5], in [6] and in [7] was inactive. Moreover, the outcome in [9] and in [10] was inactive. For the same compound, the AC50 in [4] is 68.8 µM (active) and 22 µM (active) and 46 µM (active).
On to `OC12N=C(c3ccccc3)SC1Cc1cc(Cl)ccc12` (stereo not given), for which the call in experiment [1], in experiment [2], in experiment [5], in experiment [6] and in [9] was inactive. For the same compound, the AC50 was 3.75 µM (active) in [4] and 5.1 µM (active) in experiment [7].
Turning to `CC(O)CC(C)(C)O` (stereo not given), the outcome in experiment [1], in [2], in experiment [3], in [4], in experiment [5] and in experiment [6] was inactive. In addition, the outcome in experiment [7] and in experiment [9] was inactive.
In the case of `C[C@]12CC[C@@H]3c4ccc(O)cc4CC[C@H]3[C@@H]1CCC2=O`, the compound was classed as inactive in experiment [1], in experiment [2], in experiment [3], in experiment [4], in experiment [5] and in [7]. The outcome in [9] was inactive.
`CC[C@@H]1C[C@H](N(Cc2cc(C(F)(F)F)cc(C(F)(F)F)c2)C(C)=O)c2cc(C(F)(F)F)ccc2N1C(=O)OC(C)C`: the compound was called inactive in experiment [1], in [2], in experiment [3], in experiment [4], in experiment [5] and in experiment [6]. Besides, the outcome in [7], in experiment [9] and in experiment [10] was inactive.
